50 compounds from ChEMBL document CHEMBL4513146, “CO-ADD screening of Karazin Kharkiv National University (Ukraine) compounds” can be followed below.

Potency and affinity values are given separately.

Experiment [1] concerns Klebsiella pneumoniae. The following applies: Concentration 32 ug.mL-1;; ASSAY_TEST Inhibition of Bacterial Growth; detection method Absorption (OD600); MEDIA CAMHB; plate type 384well; NBS; CORNING #3640; time 18 hr.
The test system of experiment [2] is Candida albicans. The following applies: Concentration 32 ug.mL-1; ASSAY_TEST Inhibition of Fungal Growth; detection method Absorption (OD530).
The subject of experiment [3] is Cryptococcus neoformans. The conditions noted are these: Concentration 32 ug.mL-1; ASSAY_TEST Inhibition of Fungal Growth; detection method Resazurin; Absorption (OD600-OD570); plate type 384well; NBS; CORNING #3640.

Usually Inhibition stands for the drop in the measured response relative to a control, in per cent.

Consider `Cc1ccc(-c2ccc3nn(CC(=O)Nc4c(C)cccc4C)c(=O)n3n2)cc1C`, for which the figures for the Inhibition in experiment [1], in experiment [2] and in experiment [3] were -0.65%, -0.71% and -7.01%, respectively.
For `Cc1nnc2c(SCC(=O)Nc3ccc(F)cc3F)nc3ccccc3n12`, the values for the Inhibition in experiment [1], in experiment [2] and in experiment [3] were 16.48%, 0.69% and -22.98%, respectively.
For `COc1ccc(NC(=O)Cn2c(=O)c3nnc(C(C)C)n3c3ccccc32)cc1`, the Inhibition in experiment [1] is listed as 10.47%; in experiment [2], 4.15%; in experiment [3] it was -13.18%.
Taken in the same sequence, the figures for `Cc1ccc(-c2cc3c4nnc(CCC(=O)N5CCC(Cc6ccccc6)CC5)n4ccn3n2)cc1C` were 14.91%, 0.82% and -35.19%.
Turning to `Cc1cccc(NC(=O)Cn2nc3ccc(SC(C)(C)C)nn3c2=O)c1`, the figures for the Inhibition in experiment [1], in experiment [2] and in experiment [3] were 5.1%, 1.46% and -8.45%, respectively.
For `COc1ccc(NC(=O)C(C)Sc2nnc3c(=O)n(-c4ccc(C)c(C)c4)ccn23)cc1` (stereo not given), the Inhibition is recorded as 12.32% in experiment [1], -1.2% in experiment [2] and -9% in experiment [3].
For `CCc1nnc2c(SCC(=O)Nc3ccc(Br)cc3)nc3ccccc3n12`, the Inhibition is listed as -1.42% in experiment [1], 31.58% in experiment [2] and -6.67% in experiment [3].
Taken in the same sequence, the figures for `COc1cccc(-n2ccn3c(SCC(=O)NCc4ccc(Cl)cc4)nnc3c2=O)c1` were 6.58%, 0.82% and -6.96%.
For `COc1ccc(Cl)cc1NC(=O)CSc1nnc2c(=O)n(-c3ccc(C)c(C)c3)ccn12`, the Inhibition in experiment [1] is 15.8%; in experiment [2] it was 0.63%; in experiment [3], -9.59%.
Take `CCOc1ccc(-n2ccn3c(SC(C)C(=O)Nc4cc(OC)cc(OC)c4)nnc3c2=O)cc1` (stereo not given): the Inhibition in experiment [1] is recorded as 7.45%; in experiment [2], 1.5%; in experiment [3], -3.58%.
On the same counts, the results for `Cc1ccc(C)c(NC(=O)Cn2nc3c4cc(-c5ccc(C)c(C)c5)nn4ccn3c2=O)c1` are 5.73%, -1.76% and -22.88%.
In the case of `O=C(Cn1nc2ccc(Sc3ccccc3)nn2c1=O)Nc1ccc(F)c(Cl)c1`, the figures for the Inhibition in experiment [1], in experiment [2] and in experiment [3] were 8.09%, 1.47% and -7.06%, respectively.
For the compound `Cc1ccc(-c2cc3c4nn(CC(=O)Nc5ccc(C)c(Cl)c5)c(=O)n4ccn3n2)cc1C`, the Inhibition was 10.5% in experiment [1], 8.38% in experiment [2] and -8.69% in experiment [3].
Consider `CSc1cccc(NC(=O)Cn2nc3ccc(SC(C)(C)C)nn3c2=O)c1`, for which the Inhibition in experiment [1] is given as 7.55%; in experiment [2], 2.25%; in experiment [3], -15.09%.
Turning to `CCOC(=O)c1ccc(NC(=O)Cn2nc3c4cc(-c5ccc(Cl)cc5)nn4ccn3c2=O)cc1`, the Inhibition in experiment [1] is 8.16%; in experiment [2], 4.56%; in experiment [3] it was -16.17%.
As for `CCc1nnc2c(=O)n(CC(=O)Nc3ccc(NC(C)=O)cc3)c3ccccc3n12`, the results for the Inhibition in experiment [1], in experiment [2] and in experiment [3] were 5.97%, 5.77% and -14.46%, respectively.
On to `CCOc1ccccc1NC(=O)Cn1nc2c(N3CCN(c4ccccc4C)CC3)nccn2c1=O`, for which the Inhibition in experiment [1] is -9.36%; in experiment [2] it was 21.63%; in experiment [3], -5.29%.
As for `CCOc1ccc(NC(=O)Cn2nc3c(Sc4ccccc4)nccn3c2=O)cc1`, the Inhibition in experiment [1] was 8.21%; in experiment [2], 7.49%; in experiment [3] it was -21.93%.
In the case of `CC(=O)c1ccc(NC(=O)Cn2nc3ccc(Sc4ccccc4)nn3c2=O)cc1`, the Inhibition was -6.33% in experiment [1], 15.65% in experiment [2] and -7.51% in experiment [3].
On to `O=C(Cn1nc2c(N3CCOCC3)nccn2c1=O)N1CCN(c2ccccc2F)CC1`, for which the Inhibition in experiment [1] is 8.66%; in experiment [2], 0.78%; in experiment [3], -5.23%.
As for `CC1CCN(C(=O)Cn2nc3n(Cc4ccco4)c(=O)c4sccc4n3c2=O)CC1`, the Inhibition in experiment [1] is 6.19%; in experiment [2] it was 0.21%; in experiment [3], -13.38%.
`COc1ccc(NC(=O)Cn2nc3c(Sc4cccc(F)c4)nccn3c2=O)cc1Cl`: the Inhibition in experiment [1] is recorded as 3.02%; in experiment [2] it was 0.26%; in experiment [3], -9.78%.
For `CC(C)Cn1c(=O)c2sccc2n2c(=O)n(CC(=O)N(C)c3ccccc3)nc12`, the Inhibition was 9.42% in experiment [1], -0.55% in experiment [2] and -10.06% in experiment [3].
For the compound `O=C(Cn1nc2c(N3CCOCC3)nccn2c1=O)Nc1ccc(Br)cc1F`, the Inhibition in experiment [1] is reported as 9.99%; in experiment [2] it was 1.73%; in experiment [3], -5.04%.
With `COc1ccc2[nH]cc(C(=O)CSc3nnc4c(=O)n(-c5ccc(C)c(C)c5)ccn34)c2c1`, the Inhibition in experiment [1] is on record as 2.12%; in experiment [2], 0.06%; in experiment [3], -6.08%.
On the same counts, the results for `COc1ccc(CN(c2cc(C)cc(C)c2)S(=O)(=O)c2cccn3c(C)nnc23)cc1` are -1.14%, 2.31% and -5.62%.
For `CN(C(=O)Cn1nc2n(Cc3ccco3)c(=O)c3sccc3n2c1=O)c1ccccc1`, the Inhibition in experiment [1] is -0.68%; in experiment [2], 2.07%; in experiment [3], -9.74%.
On the same counts, the results for `Cc1c(Cl)cccc1-n1ccn2c(=O)n(Cc3cccc(F)c3)nc2c1=O` are 6.93%, 10.08% and -17.54%.
`Cc1ccc(-c2ccc3nn(Cc4ccc(N5CCCC5=O)cc4)c(=O)n3n2)cc1`: the results for the Inhibition in experiment [1], in experiment [2] and in experiment [3] were 8.04%, 1.53% and -7.16%, respectively.
Taken in the same sequence, the figures for `CCCn1c(=O)c2sccc2n2c(CCC(=O)NCCC34CC5CC(CC(C5)C3)C4)nnc12` were 9.89%, 5.72% and -25.69%.
`COc1ccc(CCn2c(=O)c3sccc3n3c(=O)n(Cc4c(F)cccc4Cl)nc23)cc1OC`: the Inhibition in experiment [1] is 4.92%; in experiment [2] it was -1.61%; in experiment [3] it was -23.43%.
As to `Cn1c(=O)c2ccc(C(=O)NC3CCCC3)cc2n2c(SCC(=O)Nc3cc(F)ccc3F)nnc12`, the Inhibition in experiment [1] is on record as 7.15%; in experiment [2] it was 0.81%; in experiment [3], -19.18%.
In the case of `COc1cc(OC)c(NC(=O)Cn2nc3ccc(Sc4cccc(F)c4)nn3c2=O)cc1Cl`, the Inhibition is 2.02% in experiment [1], 6.91% in experiment [2] and -5.99% in experiment [3].
Regarding `CC1CCCN(c2nccn3c(=O)n(CC(=O)Nc4ccc(Br)cc4F)nc23)C1` (stereo not given), the Inhibition is recorded as 5.81% in experiment [1], 5.05% in experiment [2] and -8.97% in experiment [3].
As to `COc1cc(OC)c(NC(=O)Cn2nc3ccc(-c4ccc(C)c(C)c4)nn3c2=O)cc1Cl`, the Inhibition in experiment [1] is reported as 7.84%; in experiment [2], 1.07%; in experiment [3], -20.51%.
As for `Cc1cc(C)cc(Nc2nc(C)cc3nn(CC(=O)NC4CCCC4)c(=O)n23)c1`, the Inhibition in experiment [1] was 17.93%; in experiment [2] it was 3.67%; in experiment [3], -8.76%.
With `CCc1nnc2ccc(S(=O)(=O)N(Cc3ccc(OC)cc3)c3cccc(F)c3)cn12`, the Inhibition in experiment [1] is 4.14%; in experiment [2] it was 4.82%; in experiment [3], -8.59%.
For the compound `Cc1cccc(C)c1NC(=O)Cn1nc2c(SC3CCCCC3)nccn2c1=O`, the Inhibition in experiment [1] is recorded as 8.3%; in experiment [2] it was 20.03%; in experiment [3], -18.68%.
For the compound `COc1ccc(NC(=O)Cn2nc3c(Sc4cccc(C)c4)nccn3c2=O)cc1Cl`, the Inhibition in experiment [1] was 5.17%; in experiment [2], 12.08%; in experiment [3], -20.89%.
In the case of `Cc1ccc(NC(=O)Cn2nc3ccc(C(=O)NCc4ccccc4)cn3c2=O)c(Br)c1`, the Inhibition was -0.66% in experiment [1], 7.92% in experiment [2] and -19.22% in experiment [3].
`O=C(Cn1nc2c3cc(-c4ccc(Cl)cc4)nn3ccn2c1=O)Nc1ccc2c(c1)OCO2`: the Inhibition is given as 13.7% in experiment [1], -0.02% in experiment [2] and -18.97% in experiment [3].
In the case of `COc1ccc(C(C)NC(=O)CCc2nnc3ccc(-c4ccc(C)c(C)c4)nn23)cc1OC` (stereo not given), the Inhibition is 11.56% in experiment [1], 3.04% in experiment [2] and -6.29% in experiment [3].
For the compound `COc1ccc(-c2cc3c4nn(CC(=O)Nc5cc(C)cc(C)c5)c(=O)n4ccn3n2)cc1`, the Inhibition in experiment [1] was 9.4%; in experiment [2] it was 2.5%; in experiment [3], -4.71%.
With `CCc1ccccc1NC(=O)Cn1nc2n(C)c(=O)c3c(c(-c4ccccc4)cn3C)n2c1=O`, the Inhibition is recorded as 1.01% in experiment [1], 6.61% in experiment [2] and -4.79% in experiment [3].
Regarding `COc1ccc(N(Cc2ccc(Cl)cc2)S(=O)(=O)c2ccc3nncn3c2)cc1`, the Inhibition is 10.04% in experiment [1], 4.11% in experiment [2] and -7.19% in experiment [3].
For the compound `COc1cccc(-n2ccn3c(SCC(=O)c4ccc(C)cc4)nnc3c2=O)c1`, the Inhibition is recorded as 10.94% in experiment [1], 3.43% in experiment [2] and -10.21% in experiment [3].
On the same counts, the results for `CC(=O)c1ccc(NC(=O)Cn2nc3c4cc(-c5ccc(Cl)cc5)nn4ccn3c2=O)cc1` are 16.61%, 29.09% and -18.84%.
Consider `CC(C)(C)NC(=O)Cn1nc2n(Cc3cccs3)c(=O)c3sccc3n2c1=O`, for which the figures for the Inhibition in experiment [1], in experiment [2] and in experiment [3] were 3.31%, -0.71% and -8.9%, respectively.
Turning to `O=c1c2sccc2n2c(=O)n(Cc3ccccc3Cl)nc2n1CCc1ccccc1`, the Inhibition in experiment [1] was 12.78%; in experiment [2], 2.07%; in experiment [3], -28.45%.
Taken in the same sequence, the figures for `CCN(CCCNC(=O)CCc1nnc2ccc(-c3ccccc3)nn12)c1ccccc1` were 9.95%, 3.75% and -0.38%.
